Assay results as given in PubChem BioAssay (Tox21).
The source made the active and inactive calls. The call rests on the fitted dose curve.

molecular target: Acetylcholinesterase (Homo sapiens) (UniProt P22303); test: Acetylcholinesterase (AChE) small molecule antagonists: enzyme-based qHTS assay with human liver microsomes (AID 1347399); details: Potency: qHTS inhibition; outcome: qHTS inhibition; series mostly up to 115 µM; activity change, negative = inhibition: at the top concentration; further: nearly all actives have a fitted effect of over 60% in size
Outline: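 Recombinant human AChE (50 mU/mL in the enzyme mix) and human liver microsomes (0.25 mg/mL final) were preincubated with compound and NADPH (0.25 mg/mL final) for 30 min at 37 C. Acetylthiocholine/DTNB was then added; thiocholine was read colorimetrically after 10 min at room temperature.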
On the % scale 0 is the no-effect control and ±100 the full control effect.

Acetylcholinesterase (Homo sapiens), sequence (P22303 whole entry, looked up): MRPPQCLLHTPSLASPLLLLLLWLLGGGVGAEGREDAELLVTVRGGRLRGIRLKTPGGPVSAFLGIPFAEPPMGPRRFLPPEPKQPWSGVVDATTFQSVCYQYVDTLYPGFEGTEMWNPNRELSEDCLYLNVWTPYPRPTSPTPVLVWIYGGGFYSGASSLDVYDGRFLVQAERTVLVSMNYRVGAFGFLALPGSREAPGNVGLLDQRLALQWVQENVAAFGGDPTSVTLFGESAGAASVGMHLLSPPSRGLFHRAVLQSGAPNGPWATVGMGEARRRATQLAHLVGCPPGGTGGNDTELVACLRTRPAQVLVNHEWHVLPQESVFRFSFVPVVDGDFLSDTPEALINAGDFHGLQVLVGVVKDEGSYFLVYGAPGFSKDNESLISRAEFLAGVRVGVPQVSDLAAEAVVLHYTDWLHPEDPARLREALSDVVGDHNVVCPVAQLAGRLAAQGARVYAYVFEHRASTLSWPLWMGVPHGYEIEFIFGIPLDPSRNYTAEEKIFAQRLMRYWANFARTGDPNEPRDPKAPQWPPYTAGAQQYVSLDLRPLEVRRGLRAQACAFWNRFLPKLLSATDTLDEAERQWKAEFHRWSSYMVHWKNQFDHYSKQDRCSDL

Row | Structure (SMILES) | activity change, negative = inhibition
1 | CCO[C@@H]1O[C@H](C(COCc2ccccc2)OCc2ccccc2)[C@H](OCc2ccccc2)[C@H]1O (some centres undefined) | -1.19% [at 53 µM] (inactive)
2 | COc1ccc2nc(SCc3ncc(C)c(OC)c3C)[nH]c2c1 | -0.418% [at 53 µM] (inactive)
3 | CCC[C@@H]1C[C@@H](C(=O)N[C@@H]([C@H]2O[C@H](SC)[C@H](O)[C@@H](O)[C@H]2O)[C@@H](C)O)N(C)C1 | 0.168% [at 53 µM] (inactive)
4 | COc1ccc(C(=O)Nc2ccccc2)cc1[N+](=O)[O-] | -1.71% (inactive)
5 | C[Si](C)(C)C | 0.0514% (inactive)
6 | Cc1nc(N)nc(N)c1-c1ccc(Cl)c(Cl)c1 | 0.202% [at 53 µM] (inactive)
7 | CCN(CC)c1ccc2c(c1)Oc1cc(N(CC)CC)ccc1C21OC(=O)c2ccccc21 | 0.891% [at 53 µM] (inactive)
8 | CC(=O)NC(Cc1ccccc1)C(=O)O (centres undefined) | 0.84% [at 53 µM] (inactive)
9 | OCC(F)(F)F | -5.49% (inactive)
10 | CN(CCOc1ccc(NS(C)(=O)=O)cc1)CCc1ccc(NS(C)(=O)=O)cc1 | -0.48% [at 53 µM] (inactive)
11 | CN1CCN(Cc2cc(-c3ccc4[nH]c(=O)oc4c3)co2)[C@@H](c2ccc(F)cc2)C1 | 0.067% (inactive)
12 | O=C(O)CCN(C1(C(=O)NO)CCCC1)S(=O)(=O)c1ccc(Oc2ccc(F)cc2)cc1 | 0.291% (inactive)
13 | CN(C)CCCSc1ccccc1NC(=O)/C=C/c1ccccc1 | 1.51% [at 53 µM] (inactive)
14 | CN1CCCC(CC2c3ccccc3Sc3ccccc32)C1 (centres undefined) | -1.43% [at 53 µM] (inactive)
15 | CC(C)(CCl)c1ccccc1 | -5.63% (inactive)
16 | COc1c(N2C[C@@H]3CCCN[C@@H]3C2)c(F)cc2c(=O)c(C(=O)O)cn(C3CC3)c12 | -0.336% [at 53 µM] (inactive)
17 | COc1cc(OC)nc(NC(=O)NS(=O)(=O)Nc2ccccc2C(=O)N(C)C)n1 | 0.251% (inactive)
18 | CCCCC(CC)COCCO (centres undefined) | -0.222% (inactive)
19 | CCCC(=O)OCc1ccccc1 | -1.85% (inactive)
